Test results as given in PubChem BioAssay (NCI).
This is part of a sample that, as a whole, favours compounds with a hit. Of some 83,000 tested, about 20% had one in any assay.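 Method: cells in 96-well plates; compound added at one concentration; 48 h incubation; percent growth measured; values under 10 scored active.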 Active and inactive are the calls of the source.

Tests used:
Experiment in all cases: NCI-60 one-dose screen, 48 h (100 = growth as untreated, 0 = no growth, -100 = all killed)
Settings in all cases: 10 µM unless noted
SK-MEL-2 melanoma = system: SK-MEL-2 melanoma
EKVX NSCLC = system: EKVX NSCLC
SN12C renal = system: SN12C renal
UO-31 renal = system: UO-31 renal
TK-10 renal = system: TK-10 renal
ACHN renal = system: ACHN renal
CAKI-1 renal = system: CAKI-1 renal
CCRF-CEM leukemia = system: CCRF-CEM leukemia
MOLT-4 leukemia = system: MOLT-4 leukemia

Measured: growth

c1ccc2cc(Cn3c(-c4cccc5ccccc45)[n+](Cc4ccc5ccccc5c4)c4c5ccccc5c5ccccc5c43)ccc2c1
active: SK-MEL-2 melanoma -72.5% | EKVX NSCLC -77.2% | SN12C renal -82% | UO-31 renal -89.2% | TK-10 renal -79.8% | ACHN renal -92.6% | CAKI-1 renal -96.7% | CCRF-CEM leukemia -17.4% | MOLT-4 leukemia -55.3%

C=C1C(=O)O[C@H]2[C@H]1CC/C(CNC(=O)/C=C/c1cccc(OC)c1)=C\CC[C@@]1(C)O[C@@H]21
active: EKVX NSCLC -20.2% | SN12C renal 6.02% | UO-31 renal -94.6% | TK-10 renal -37.7% | ACHN renal -79.7% | CAKI-1 renal -71.9% | CCRF-CEM leukemia 1.02% | MOLT-4 leukemia -3.23%
inactive: SK-MEL-2 melanoma 55.6%

CCOC(=O)Oc1c(OC)cc(C(=O)c2ccc(OC)c(O)c2OC)cc1OC
inactive: SK-MEL-2 melanoma 24.8% | EKVX NSCLC 58.9% | SN12C renal 46% | UO-31 renal 46.9% | TK-10 renal 43% | ACHN renal 38.5% | CAKI-1 renal 32% | CCRF-CEM leukemia 15.2% | MOLT-4 leukemia 28.1%

COc1cc2nc(-c3ccc(Cl)cc3)cc(OCCCN3CCC(O)CC3)c2cc1OC
active: CAKI-1 renal -5.22%
inactive: SK-MEL-2 melanoma 75.8% | EKVX NSCLC 56.7% | SN12C renal 36.6% | UO-31 renal 51.3% | TK-10 renal 92.2% | ACHN renal 35.1% | CCRF-CEM leukemia 57.5% | MOLT-4 leukemia 44.1%

O=C(Nc1ccccc1)Nc1ccc2cc3ccc(NC(=O)Nc4ccccc4)cc3nc2c1
inactive: SK-MEL-2 melanoma 55.5% | EKVX NSCLC 86.6% | UO-31 renal 89.9% | TK-10 renal 114% | ACHN renal 92% | CAKI-1 renal 80.3%
active: SN12C renal -26.5% | CCRF-CEM leukemia 0.957% | MOLT-4 leukemia -27.6%

CCCCCCNC(=O)Nc1ccc2cc3ccc(NC(=O)NCCCCCC)cc3nc2c1
inactive: SK-MEL-2 melanoma 11.3% | EKVX NSCLC 48.7% | UO-31 renal 94.2% | TK-10 renal 97.8% | ACHN renal 96.7% | CAKI-1 renal 71.4%
active: SN12C renal -72.7% | CCRF-CEM leukemia 0.631% | MOLT-4 leukemia -45%

Cc1cccc(NC(=O)Nc2ccc(-c3ccc4c(c3)NC(=O)/C4=C\c3ccc[nH]3)cc2)c1
inactive: SK-MEL-2 melanoma 111% | EKVX NSCLC 46.5% | SN12C renal 100% | UO-31 renal 70.3% | TK-10 renal 93.3% | ACHN renal 91.1% | CAKI-1 renal 82.6% | CCRF-CEM leukemia 30.1% | MOLT-4 leukemia 53.8%

CC(=O)Nc1ccc(-c2ccc3c(c2)NC(=O)/C3=C\c2ccc[nH]2)cc1
inactive: SK-MEL-2 melanoma 96% | EKVX NSCLC 49.5% | SN12C renal 94.6% | UO-31 renal 38.8% | TK-10 renal 70.2% | ACHN renal 69.5% | CAKI-1 renal 78.1% | CCRF-CEM leukemia 94.8% | MOLT-4 leukemia 87.3%

COc1ccc(C(=O)c2cc(C)c(OC)c(C)c2)c(OC)c1OC(=O)C(Cl)Cl
inactive: SK-MEL-2 melanoma 24.4% | EKVX NSCLC 58.4% | SN12C renal 30.1% | UO-31 renal 35.3% | TK-10 renal 50.9% | ACHN renal 18.3% | CAKI-1 renal 39.8% | CCRF-CEM leukemia 11.1% | MOLT-4 leukemia 20.7%

CCOC(=O)/C(C#N)=C1/NNC(=Nc2cccnc2)S1
inactive: SK-MEL-2 melanoma 107% | EKVX NSCLC 98.7% | SN12C renal 98.6% | UO-31 renal 92.1% | TK-10 renal 102% | ACHN renal 100% | CAKI-1 renal 97.1% | CCRF-CEM leukemia 106% | MOLT-4 leukemia 106%

COc1cc2c(=O)n(CCN)c3c4cc5c(cc4ccc3c2cc1OC)OCO5
inactive: SK-MEL-2 melanoma 47.2% | EKVX NSCLC 52.7% | TK-10 renal 42.7% | CAKI-1 renal 18.6%
active: SN12C renal -69.3% | UO-31 renal -84.8% | ACHN renal -10.5% | CCRF-CEM leukemia -19% | MOLT-4 leukemia -26%

O=C1Nc2cc(-c3ccc(NS(=O)(=O)c4ccccc4)cc3)ccc2/C1=C/c1ccc[nH]1
inactive: SK-MEL-2 melanoma 112% | EKVX NSCLC 28.9% | SN12C renal 96.2% | UO-31 renal 69.2% | TK-10 renal 68.9% | ACHN renal 88.5% | CAKI-1 renal 82.9% | CCRF-CEM leukemia 63.9% | MOLT-4 leukemia 73.1%

O=C(/C=C(O)/C=C/c1ccc(SC(F)(F)F)cc1)/C=C/c1ccc(SC(F)(F)F)cc1
inactive: SK-MEL-2 melanoma 101% | EKVX NSCLC 111% | SN12C renal 94.2% | UO-31 renal 73.1% | TK-10 renal 101% | ACHN renal 102% | CAKI-1 renal 96% | CCRF-CEM leukemia 60.7% | MOLT-4 leukemia 76.1%

COc1cc(C2C3CC4CCCC[C@H]4N3[C@@]3(C(=O)Nc4cc(Cl)ccc43)C2C(=O)c2nc3ccccc3[nH]2)cc(OC)c1OC (stereo partly drawn)
inactive: SK-MEL-2 melanoma 80.5% | EKVX NSCLC 48.6% | SN12C renal 63.2% | UO-31 renal 34.8% | TK-10 renal 68.8% | ACHN renal 56.9% | CAKI-1 renal 30.6% | CCRF-CEM leukemia 42.2% | MOLT-4 leukemia 14%

CC(C)(C)CC(C)(C)n1nnnc1C(NC12CC3CC(CC(C3)C1)C2)c1ccccc1 (stereo not drawn)
inactive: SK-MEL-2 melanoma 95.8% | EKVX NSCLC 84.9% | SN12C renal 88.8% | UO-31 renal 81.6% | TK-10 renal 94.9% | ACHN renal 95.8% | CAKI-1 renal 83.1% | CCRF-CEM leukemia 83.5% | MOLT-4 leukemia 90%

C=C1C(=O)O[C@H]2[C@H]1CC/C(COC(=O)NCC(C)c1ccc(CC(C)C)cc1)=C\CC[C@@]1(C)O[C@@H]21 (stereo partly drawn)
active: SK-MEL-2 melanoma -45.2% | EKVX NSCLC -6.2% | SN12C renal -57% | UO-31 renal -100% | TK-10 renal -36.1% | ACHN renal -100% | CAKI-1 renal -23.9% | CCRF-CEM leukemia -24.2% | MOLT-4 leukemia -8.4%

Nc1nc(Nc2ccccc2SSc2ccccc2Nc2nc(N)nc(-c3ccc(C(F)(F)F)cc3)n2)nc(-c2ccc(C(F)(F)F)cc2)n1
inactive: SK-MEL-2 melanoma 93.7% | EKVX NSCLC 44.6% | SN12C renal 57.6% | TK-10 renal 95.4% | ACHN renal 19.9% | CCRF-CEM leukemia 53.6% | MOLT-4 leukemia 56.2%
active: UO-31 renal -84.6% | CAKI-1 renal -20.3%

CCN1CCN(CCNc2nccc(-c3c(-c4cccc(OC)c4)nc4occn34)n2)S1(=O)=O
inactive: SK-MEL-2 melanoma 93.6% | EKVX NSCLC 90.9% | SN12C renal 95.6% | UO-31 renal 91.9% | TK-10 renal 128% | ACHN renal 84.9% | CAKI-1 renal 78.1% | CCRF-CEM leukemia 117% | MOLT-4 leukemia 89%

NC(=O)Nc1ccc(-n2cnc3cc(-c4ccc(O)cc4)ccc32)cc1
inactive: SK-MEL-2 melanoma 116% | EKVX NSCLC 112% | SN12C renal 94% | UO-31 renal 87.2% | TK-10 renal 121% | ACHN renal 92% | CAKI-1 renal 95.2% | CCRF-CEM leukemia 94.5% | MOLT-4 leukemia 84.9%

C=CC(=O)N[C@@H](/C=C/C(=O)OCC)Cc1ccc(-c2cc(Cl)cc(Cl)c2)cc1
active: SN12C renal 3.95% | TK-10 renal 6.04% | MOLT-4 leukemia 1.95%
inactive: SK-MEL-2 melanoma 14.1% | EKVX NSCLC 20% | UO-31 renal 14.2% | ACHN renal 26.7% | CAKI-1 renal 35.9% | CCRF-CEM leukemia 17.2%

C=CCN1C(=O)/C(=C/C(=O)OC)S/C1=N\NC(=O)c1cc2ccc1/C=C\c1ccc(cc1)/C=C\2
inactive: SK-MEL-2 melanoma 97.3% | EKVX NSCLC 90.8% | SN12C renal 86.9% | UO-31 renal 75.4% | TK-10 renal 108% | ACHN renal 87.9% | CAKI-1 renal 87.8% | CCRF-CEM leukemia 22.9% | MOLT-4 leukemia 35.4%

COc1cc(/C=C\C(=O)O)ccc1OCc1ccccc1
inactive: SK-MEL-2 melanoma 93.5% | EKVX NSCLC 115% | SN12C renal 95% | UO-31 renal 81.4% | TK-10 renal 101% | ACHN renal 102% | CAKI-1 renal 99.4% | CCRF-CEM leukemia 98.3% | MOLT-4 leukemia 96.3%

CCOC(=O)[C@@H](C)C[C@H](Cc1ccccc1)NC(=O)c1csc([C@@H](C[C@H](C(C)C)N(C)C(=O)[C@@H](NC(=O)[C@H]2C[C@H](O[Si](C)(C)C(C)(C)C)CCN2C)C(C)C)OC(C)=O)n1
inactive: EKVX NSCLC 24.1% [9.25 µM] | TK-10 renal 12.1% [9.25 µM] | CAKI-1 renal 15.9% [9.25 µM]
active: SK-MEL-2 melanoma -21.2% [9.25 µM] | SN12C renal 3.13% [9.25 µM] | UO-31 renal 8.06% [9.25 µM] | ACHN renal 5.74% [9.25 µM] | CCRF-CEM leukemia 0.176% [9.25 µM] | MOLT-4 leukemia 1.33% [9.25 µM]

N#C/C(=C\c1ccc(Cl)cc1)n1nnc2cc(F)c(F)cc21
active: SN12C renal 8.61% | UO-31 renal -17.5% | ACHN renal 9.15% | CCRF-CEM leukemia -8.83% | MOLT-4 leukemia 1.3%
inactive: SK-MEL-2 melanoma 38.6% | EKVX NSCLC 59.3% | TK-10 renal 16.9% | CAKI-1 renal 18%

COc1cccc(-c2cc(C(=O)Nc3ccc(/C=C/c4ccc(OC5CCN(C)CC5)cc4)cc3)ccc2OC)c1
active: SN12C renal -78.3% | TK-10 renal 1.81% | CCRF-CEM leukemia -10.8% | MOLT-4 leukemia -36.4%
inactive: SK-MEL-2 melanoma 98.5% | EKVX NSCLC 27.2% | UO-31 renal 37.7% | ACHN renal 60.1% | CAKI-1 renal 109%

O=C(CCN1CCCC1)Nc1ccc2c(NCCCc3ccccc3)c3ccccc3nc2c1
inactive: SK-MEL-2 melanoma 38.9% | EKVX NSCLC 40.8% | SN12C renal 14% | UO-31 renal 31.8% | ACHN renal 33.1% | CAKI-1 renal 27.5%
active: TK-10 renal 5% | CCRF-CEM leukemia -11.8% | MOLT-4 leukemia -18.5%

N=C(N)c1ccc(OCCCCCCCCCCOc2ccc(C(=N)N)cc2)cc1
active: SK-MEL-2 melanoma -90.3% | EKVX NSCLC -84.4% | SN12C renal -96.3% | TK-10 renal -93.5% | ACHN renal -21.3% | CAKI-1 renal -94.8% | CCRF-CEM leukemia -47.8% | MOLT-4 leukemia -61%
inactive: UO-31 renal 43.9%
